The record followed here is PubChem BioAssay (EPA / NIEHS).

Where “and” joins values, the source holds several entries; their conditions need not be identical. Equal values may be shown once. Results filed as inconclusive are left out. Calls of active or inactive are those of the source. The calls were made as follows: active = hit-call score of the fitted dose curve at least 0.9, where 1 is the maximum; inconclusive = response in the unintended direction; inactive = score below 0.9.

The experiment is described as follows: CCTE_Mundy_HCI_Cortical_NOG_NeuronCount: CCTE's Neurite Outgrowth Assay in rat cortical cells for Neuron Count, Mundy Lab (AID 2284236).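 Also: neurons counted by imaging betaIII-tubulin and Hoechst stained cortical cells; cells exposed to compound for about 48 hours before fixation.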 The method, then:
CCTE_Mundy_HCI_Cortical_NOG is a multiplexed, cell-based-readout assay that uses rat primary cortical cells with measurements taken at 50.33 hours after chemical dosing in a microplate: 96-well plate.CCTE_Mundy_HCI_Cortical_NOG_NeuronCount is one of four components of the CCTE_Mundy_HCI_Cortical_NOG assay. It measures cell viability related to the number of neurons using High Content Imaging of fluorescently labelled markers.[…] Using a type of morphology reporter, loss -of-signal activity can be used to understand developmental effects.
Exposure starts 2 hours post-plating by adding 10 ul of the working solution to 90 ul of media in the wells for a 1/10 dilution. Forty-eight hours after chemical treatment cells are fixed by direct addition of 100 ul of warm (37C) Dulbecco's phosphate buffered saline (DPBS) fixative solution containing 8% paraformaldehyde, 8% sucrose, and 0.1% of 3 mg/ml Hoechst 33342 into each well. Primary antibodies are prepared by dilution in Immunocytochemical Staining Buffer (ISB), 10X Dulbecco's PBS, 0.1% Saponin, 5% Bovine Serum Albumin, 0.5% NaN3 (Sodium Azide) and betaIII-tubulin (rabbit anti-betaIII-tubulin, 1:800) followed by Alexa Fluor-488 secondary (1:500) to label neuronal cell bodies and neurites. A Cellomics ArrayScan VTi HCS Reader is used for automated image acquisition and analysis of neurite outgrowth.
For orientation: AC50 means the concentration giving half of the maximal activity seen. Take `CC1(C)[C@H](C=C(Cl)Cl)[C@H]1C(=O)OCc1c(F)c(F)cc(F)c1F`: the half-maximal activity concentration (AC50) is 50 µM (active). In the case of `CN[C@]1(c2ccccc2Cl)CCCCC1=O`, the call was inactive. On to `Cc1ccc(OP(=O)(Oc2ccc(C)cc2)Oc2ccc(C)cc2)cc1` (tested in a mixture with another compound), for which the concentration at half-maximal activity (AC50) was 25.6 µM (active). For `[CH3][Sn]([CH3])[CH3]`, the compound was called inactive. Turning to `O=[As]O`, the AC50 is 3.59 µM (active).

Regarding `CCOP(=O)(Oc1cnc(C(C)(C)C)nc1)OC(C)C` (stereo unspecified), the outcome was inactive. As for `CCC[CH2][Sn]([CH2]CCC)([CH2]CCC)[O][Sn]([CH2]CCC)([CH2]CCC)[CH2]CCC`, the half-maximal activity concentration (AC50) is 0.0311 µM (active).

Take `O.O.O.O.O.[Cd+2].[Cd+2].[Cl-].[Cl-].[Cl-].[Cl-]`: the half-maximal activity concentration (AC50) was 76.6 µM (active). Consider `CC(=O)[O-].[Tl+]`, for which the half-maximal activity concentration (AC50) was 50 µM (active). For the compound `CC1(C)C(C=C(Cl)c2ccc(Cl)cc2)C1C(=O)OC(C#N)c1ccc(F)c(Oc2ccccc2)c1` (stereo unspecified), the outcome was inactive.

`COP(=O)(OC)SCN1C(=O)c2ccccc2C1=O`: the call was inactive. For `[CH3][Hg][Cl]`, the concentration at half-maximal activity (AC50) is 708 nM (active) and 631 nM (active). Take `CCOP(=O)(OCC)SCSCC`: the AC50 is 89 µM (active). For `Cn1nc(C(F)(F)F)c(CS(=O)(=O)C2=NOC(C)(C)C2)c1OC(F)F`, the compound was called inactive. Regarding `C=CCN1CC[C@]23c4c5ccc(O)c4O[C@H]2C(=O)CC[C@@]3(O)[C@H]1C5`, the compound was classed as inactive. Consider `CCOP(=O)(OCC)OC(Cl)C(Cl)(Cl)Cl` (stereo unspecified), for which the result was inactive. The same measure, in the same setting: next, `CC(=O)[O-].CC(=O)[O-].O.O.O.[Pb+2]`: “inactive”; `CC1(C)[C@H](C=C(Cl)Cl)[C@@H]1C(=O)O[C@@H](C#N)c1cccc(Oc2ccccc2)c1`: “inactive”. Same read-out and setting: in the case of `O=C(O)CNCP(=O)(O)O` it was “inactive”.

On to `CCOP(=O)(OCC)SCSC(C)(C)C`, for which the concentration at half-maximal activity (AC50) was 84.1 µM (active). Turning to `CN1C(=O)CN=C(c2ccccc2)c2cc(Cl)ccc21`, the compound was classed as inactive.

`CC1(C)C(C=C(Cl)Cl)C1C(=O)O[C@H](C#N)c1cccc(Oc2ccccc2)c1` (stereo partly specified): the compound was called inactive. `CC1(C)[C@H](C(=O)O[C@H](C#N)c2cccc(Oc3ccccc3)c2)[C@@H]1C=C(Br)Br`: the outcome was inactive. As to `C[C@H](N)Cc1ccccc1`, the result was inactive.

Regarding `[Cd+2].[Cl-].[Cl-]`, the AC50 was 9.84 µM (active). Regarding `CC1(C)[C@@H](C=C(Cl)Cl)[C@@H]1C(=O)O[C@@H](C#N)c1ccc(F)c(Oc2ccccc2)c1`, the call was inactive.
